Here are results for three molecules from PubChem BioAssay AID588651 (The Scripps Research Institute Molecular Screening Center, 2011).

Structures are written as SMILES. A number with no mark means an inactive call. Rule as the data show it: active = inhibition above about 65%; inactive = the rest.

This experiment relates to Fam108b. Put plainly: Fam108b inhibition by ABPP, late-stage follow-up, biochemical, gel-based ABPP, recombinant soluble Fam108b, HTS hits, complex proteome (AID 588651).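 Also: Fam108b spiked into mouse brain membrane proteome.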 Particulars: FP-rhodamine labeling in proteome, at 20 µM, stronger effect = higher value.
Regarding `Cc1ccccc1N1C(=O)/C(=C/c2ccco2)C(=O)NC1=S`, the inhibition was 0%.
For `NC(Cc1cc(O)c(O)cc1O)C(=O)O` (stereo not drawn) the value was 0%; for `C[n+]1c(-c2ccccc2)c2cc(N)ccc2c2ccc(N)cc21`, 0%.

In general, inhibition refers to the drop in the measured response relative to a control, in per cent.
